TDP1 inh: inhibitors of human tyrosyl-DNA phosphodiesterase TDP1 | Q9NUW8 | recombinant TDP1, AlphaScreen DNA substrate cleavage | Potency, µM (doses to about 130 µM), for the others: top-dose activity change, negative = inhibition, hits mostly inhibitors | actives 0.28% (n = 350,000) | AID 485290; further: potency means the concentration at half of the fitted maximal effect; nearly all actives have a fitted effect of over 40% in size
Target sequence (Q9NUW8 whole entry, looked up): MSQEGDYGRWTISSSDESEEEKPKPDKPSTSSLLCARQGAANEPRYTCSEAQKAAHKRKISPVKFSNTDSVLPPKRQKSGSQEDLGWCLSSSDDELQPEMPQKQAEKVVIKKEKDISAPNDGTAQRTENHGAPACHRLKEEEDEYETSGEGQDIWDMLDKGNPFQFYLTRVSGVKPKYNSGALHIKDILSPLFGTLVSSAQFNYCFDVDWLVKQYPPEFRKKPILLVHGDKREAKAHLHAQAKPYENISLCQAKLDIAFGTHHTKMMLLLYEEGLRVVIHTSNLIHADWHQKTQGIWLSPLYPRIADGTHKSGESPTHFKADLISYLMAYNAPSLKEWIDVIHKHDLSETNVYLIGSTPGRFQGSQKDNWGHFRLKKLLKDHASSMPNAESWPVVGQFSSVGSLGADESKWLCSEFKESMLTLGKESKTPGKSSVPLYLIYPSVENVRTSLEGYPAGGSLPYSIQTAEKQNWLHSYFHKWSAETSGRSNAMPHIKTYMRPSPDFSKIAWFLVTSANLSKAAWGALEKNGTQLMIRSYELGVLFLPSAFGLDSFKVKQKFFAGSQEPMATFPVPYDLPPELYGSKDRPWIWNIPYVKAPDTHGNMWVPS
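Compounds were preincubated with Tdp1 (1 nM final) for 15 min at room temperature before substrate (15 nM final) started a 5 min reaction; beads (10 ug/ml final) were then added for 10 min before AlphaScreen detection.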
TDP1 cell CPT: DT40-hTDP1 cell growth loss with CPT; chicken DT40 Tdp1-/-;hTDP1 cells + 20 nM CPT, ATP luminescence, 48 h; Potency, µM (top dose mostly 46.2 µM), for inactives: at the highest dose activity change, negative = growth inhibition, usual class: inhibitors; actives 12% (n = 420,000); AID 686979; further: potency means the concentration at half of the fitted maximal effect; nearly all actives have a fitted effect of over 55% in size
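Cell growth measured by CellTiter-Glo luminescence after a minimum 48 h, 37 C compound exposure with 20 nM CPT in Tdp1-knockout DT40 cells stably expressing hTDP1, seeded 400/well; qHTS titration format.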
IL1B secr inh: inflammasome signaling inhibition, IL-1 beta readout | THP-1 LPS/ATP IL-1B secretion, AlphaLISA, 16 h; hits give low values | activity change, % at 57.5 µM | actives 4.7% (n = 360,000); in the data active means activity change below about -50%; inconclusive means mostly about -30% to -49%
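THP-1 cells pretreated 1 hr with compounds (up to 57.5 uM final), then stimulated with LPS (250 ng/mL final) plus ATP (1.25 mM final); secreted IL-1B measured by AlphaLISA after 16 hr, decreased signal indicating inhibition.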
TDP1 cell noCPT: qHTS for Inhibitors of human tyrosyl-DNA phosphodiesterase 1 (TDP1): qHTS in cells in absence of CPT; DT40 Tdp1-/- hTDP1 cells, no CPT, ATP luminescence, 48 h; Potency, µM (highest dose often 46.2 µM), inactives show at the highest dose activity change, negative = growth inhibition, actives largely listed as inhibitors; actives 15% (n = 420,000); AID 686978, 2013; further: potency means the concentration at half of the fitted maximal effect; nearly all actives have a fitted effect of over 55% in size
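Readout: luminescence from CellTiter-Glo after 30 min in the dark at RT. Cells: DT40 Tdp1-/- with stable hTDP1, 400/well. Exposure: compounds alone, ≥48 hr, 37 °C.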
Giardia kill: kills Giardia lamblia. activity change, % at 7.66 µM, hits read low. AID 540267. Giardia lamblia trophozoite viability. actives 0.15% (n = 340,000); in the data active means activity change below about -80%; inconclusive means between about -30% and that limit;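 further: parasites exposed to compound for two days anaerobically before the ATP read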
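Giardia lamblia trophozoites (100 cells/well) were incubated with compounds for 48 h at 37 deg C under anaerobic conditions. Viability was read as ATP content by one-step luminescence after 15-30 min at room temperature.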
ELG1 DNA repair: inhibitors of ELG1-dependent DNA repair in HEK293T cells | HEK293T ELG1-luciferase reporter, luminescence, 16 h; DNA damage induced by 5-fluorouridine | actives 2.3% (n = 330,000) | Potency, µM (top dose mostly 46.1 µM), for inactives: at the highest dose activity change, negative = inhibition, actives largely listed as inhibitors; further: potency means the concentration at half of the fitted maximal effect; nearly all actives have a fitted effect of over 55% in size
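Quantitative HTS, concentration-response format. 2,000 cells/well co-treated with 5-fluorouridine and compound, 16 hr in 5% CO2 at 37 °C; ONE-Glo luminescence read after 30 min.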
Active calls of the source: *; u = inconclusive; x = not tested or not shown; [ ] = remark or other dose. Shown are actives, neighbours in structure and some others; about 19% of the full set was active somewhere. Unless noted, the call rests on the fitted dose curve; in most records, active means well fitted curve in the direction sought with a large enough effect; inconclusive means small, poorly fitted or top-dose-only effect, or another doubt; inactive means no such curve, though single readings can be large; an effect the other way counts as inactive or inconclusive. On the % scale 0 is the no-effect control and ±100 the full control effect.

SMILES | TDP1 inh | TDP1 cell CPT | IL1B secr inh | TDP1 cell noCPT | Giardia kill | ELG1 DNA repair
CCOC(=O)C1(Cc2ccc(Cl)cc2)CCN(C(=O)c2cnc(C)cn2)CC1 | x | u | 32 | 23µM* | -6 | -1%
O=C(CCN1C(=O)c2ccccc2S1(=O)=O)Nc1ccccc1F | 5% | -9% | -60* | 24% | 11 | 9%
COc1ccc(C(C(=O)NC2CCCC2)N(CC2CCCO2)C(=O)Cc2cccs2)cc1OC (stereo not given) | 1% | 5% | 3 | 8% | 3 | 4%
COc1ccccc1OCCCCN1CCN(c2ccccc2OC)CC1 | x | u | -6 | u | -11 | -18%
Cc1cc(Nc2ccccc2)nc(N2CCOCC2)n1 | 0% | -19% | -10 | -11% | 5 | 22%
CCOC(=O)[C@]12CCC=C1N(Cc1cccc3ccccc13)C(=O)[C@H](CC(=O)NCc1ccc(OC)c(OC)c1)C2 | x | u | u | 16µM* | x | x
Cc1ccc(C(=O)N/C(=C/c2ccc(-c3cccc([N+](=O)[O-])c3)o2)C(=O)NC(C)(C)C)cc1 | 0% | u | -5 | 13µM* | -7 | u
Cc1ccc(C)c(N(C)S(=O)(=O)c2ccc3[nH]cc(C(=O)NC4CCCC4)c(=O)c3c2)c1 | 8% | u | x | u | x | x
Cc1ncc(CO)c(/C=N/NC(=O)c2cc(Br)ccc2O)c1O | 9% | 16µM* | 95 | 16µM* | 9 | 16µM*
O=C(NCCCc1ccccc1)c1nn(-c2ccccc2)nc1CO | -12% | u | x | u | x | x
COc1ccc(CCNC(=O)CCn2c(=O)c3ccccc3n(Cc3cc(C)ccc3C)c2=O)cc1OC | 7% | -12% | x | -25% | x | x
CCCc1nn2c(=O)cc(COC(=O)c3ccccc3NC(=O)C3CCCCC3)nc2s1 | 6% | u | x | u | x | x
O=C(NCCN1CCC(n2c(=O)[nH]c3ccccc32)CC1)c1ccc(F)c(F)c1 | x | 0.33µM* | x | -35% | x | x
Cc1ccc(S(=O)(=O)n2c(N)nc3ccccc32)cc1 | x | u | 11 | -26% | -14 | 7%
CCOC(=O)c1ccc(NC(=O)C(CC)Sc2nc3ccncc3[nH]2)cc1 (stereo not given) | 8% | u | x | -35% | x | x
CN1CCC(OC(=O)c2ccc(Br)cc2)CC1 | x | -6% | 14 | -18% | 23 | x
O=C1NC[C@H](c2ccccc2)OC(=O)[C@@H](Cc2ccc(F)cc2)CC/C=C/C[C@H]1CC(=O)N(CCO)Cc1ccccc1 | 3% | 13µM* | -2 | 12µM* | 0 | 5.2µM*
COc1ccc(NS(=O)(=O)c2cccc(NC(=O)c3ccc(Cl)nc3)c2)cc1 | 5% | 1.2µM* | -9 | 3.3µM* | -3 | u
C(=C\c1sc(Nc2ccccc2)n[n+]1-c1ccccc1)/c1ccccc1 | x | 5.2µM* | -98* | 8.2µM* | -8 | x
CC1CCc2c(sc3nnn(CC(=O)Nc4c(C(C)C)cccc4C(C)C)c(=O)c23)C1 (stereo not given) | 2% | u | x | 15µM* | x | x
CCC1CC=CC2C1C(=O)N(Cc1ccccc1)C2c1ccc2ccccc2c1 (stereo not given) | 6% | x | x | x | -21 | x
COc1ccc(N(C)S(=O)(=O)c2cccc(C(=O)NC3CCCC3)c2)cc1 | 1% | u | u | u | -1 | -19%
O=c1c2nc(Br)n([C@@H]3O[C@@H]4CO[P@@](O)(=S)O[C@H]4[C@H]3O)c2nc2[nH]c(-c3ccccc3)cn12 | 22µM* | x | x | x | x | x
CC(=O)c1nc(-c2ccccc2)sc1C | 2% | 3% | -1 | 12% | 3 | 15%
CC(=O)OC[C@@H]1O[C@@H](O/N=C2/C[C@@H](O)[C@@H](O)[C@@H]3[C@@H]4C(=O)N(c5cccc(Oc6ccccc6)c5)C(=O)[C@H]4CC[C@H]23)[C@H](OC(C)=O)[C@H](OC(C)=O)[C@@H]1OC(C)=O | 5%[21 µM] | x | x | x | x | x
SMILES | TDP1 inh | TDP1 cell CPT | IL1B secr inh | TDP1 cell noCPT | Giardia kill | ELG1 DNA repair
O=C1CCCCN1CC(=O)N1CCCC(Nc2ccc(F)c(F)c2)C1 (stereo not given) | 4% | 21µM* | 10 | u | 10 | 19%
CCOC(=O)C1CCN(c2cc3c(cc2NC(=O)c2ccc(OC)c(OC)c2)n(C)c(=O)n3C)CC1 | 2% | 9.2µM* | 9 | 5.8µM* | 13 | 1.6µM*
Clc1ccc(C(c2nnnn2CCc2ccccc2)N2CCSCC2)cc1 (stereo not given) | 5% | u | u | u | -3 | 1%
O=C(Cn1cc(SCc2c(F)cccc2Cl)c2ccccc21)N1CCCCC1 | -3% | u | x | u | x | x
CC1=CC2=NC(=O)/C(=C\c3cccn3CCOc3ccc(C)c(C)c3)C(=N)N2O1 | 7% | u | -60* | u | -9 | 18µM*
CCCn1nc(C(=O)Nc2cc(OCC)c(N3CCOCC3)cc2OCC)c2ccccc2c1=O | x | 16µM* | -17 | 3.3µM* | -2 | x
C=CCNC(=O)Nc1ccc(F)cc1F | 0% | 13% | -3 | -20% | -4 | -13%
C[C@@H](CN1c2ccccc2Sc2ccccc21)N(C)C | 15%[21 µM] | x | x | x | x | x
COc1cccc(-c2cc(C(F)(F)F)nc(NCc3ccc(F)cc3)n2)c1 | -15% | u | x | u | x | x
CC(C)c1ccc(NC(=S)NN(c2ccccc2)c2ccccc2)cc1 | 1% | 13µM* | -22 | 26µM* | 17 | u
C1=C(CCNc2nnnn2-c2ccccc2)CCCC1 | 6% | 18µM* | 47 | u | 0 | u
CN(C)c1ccc(CNC(=O)c2ccc(Cn3c(SCc4ccccc4)nc4cccnc43)cc2)cc1 | 9% | u | x | u | x | x
COc1ccc(C(=O)N(Cc2ccccc2)Cc2cc3cc4c(cc3[nH]c2=O)OCCO4)cc1 | 3% | 11µM* | 13 | 11µM* | 4 | 17%
C=CC[C@H](CC(=O)NCCO)C(=O)N[C@H](COC(=O)[C@@H](CC=C)CC(=O)OC(C)(C)C)Cc1ccccc1 | 1% | -18% | 8 | u | -16 | -12%
COc1ccc(CCNC(=O)CCC(=O)N2CCOc3ccccc32)cc1OC | x | -26% | -16 | -27% | u | -1%
CCOC(=O)c1c(NC(=O)Cc2cccs2)sc(C(=O)NC2CCCCC2)c1C | 0% | u | 13 | 16µM* | 14 | u
CN(C)c1nc(N(C)C)nc(N(C#N)CN2C(=O)c3ccccc3C2=O)n1 | -4% | x | x | x | x | 25%
Cc1cccc(-n2cc(CNCCc3nc(C)cc(C)n3)c(-c3cccc(F)c3)n2)c1 | x | 12µM* | u | 4.6µM* | 11 | 23µM*
Cc1sc2ncnc(N3CCC(C(=O)N(C)CC(=O)Nc4cccc(F)c4)CC3)c2c1C | x | 9.2µM* | u | 13µM* | x | x
O=C(NCCC(F)(F)F)C1Cc2c(-c3ccccc3Oc3ccccc3)ccnc2O1 (stereo not given) | x | -55% | u | u | x | x

Screening results (PubChem BioAssay)
